# From PubChem BioAssay (NCATS)
# Inconclusive results are not listed. Active and inactive are the calls of the source. Unless noted, the call rests on the fitted dose curve; in most records, active means well fitted curve in the direction sought with a large enough effect; inconclusive means small, poorly fitted or top-dose-only effect, or another doubt; inactive means no such curve, though single readings can be large; an effect the other way counts as inactive or inconclusive.
# What was measured:
# [1] = qHTS for Inhibitors of Ubiquitin-specific Protease USP2a Using CHOP2 as the Reporter: Cytotox Assay (AID 652170); further: nearly all actives have a fitted effect of over 70% in size; further: potency means the concentration at half of the fitted maximal effect
# Outline: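 Cytotoxicity read as ATP luminescence (CellTiter-Glo) after 72 hr compound treatment at 37 deg C. Cells: HCT116, 600/well in DMEM plus 10% FBS. Normalization between DMSO-treated cells and cell-free wells.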
# [2] = target: Ubiquitin carboxyl-terminal hydrolase 2 (Homo sapiens) (UniProt O75604); assay: qHTS for Inhibitors of Ubiquitin-specific Protease USP2a Using CHOP2 as the Reporter: K484 Substrate (AID 652173);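 further: cleavage of internally quenched K48 di-ubiquitin substrate measured as rising fluorescence over time; potency means the concentration at half of the fitted maximal effect; nearly all actives have a fitted effect of over 70% in size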
# Outline: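 Kinetic fluorescence (Ex 525/Em 598) tracked cleavage of an internally quenched K48 di-ubiquitin substrate, added as a 100 nM solution. The enzyme was added as a 5 nM USP2 solution before compound pinning, with no-enzyme controls. Buffer: Tris pH 8, beta-mercaptoethanol, CHAPS.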
# [3] = target: Calcium and integrin-binding protein 1 (Homo sapiens) (UniProt Q99828); assay: Primary qHTS for Identification of Calcium Integrin Binding Protein 1 (CIB1) Competitor (AID 1508620);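 further: GST tagged CIB1 binding a fluorescein labelled alphaIIb integrin peptide tracer; top concentration of the series differs between compounds; on the % scale 0 is the no-effect control and ±100 the full control effect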
# Outline: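 Fluorescence polarization competition: CIB1-GST (1 uM final) preincubated with compound 15 min at room temperature, then FITC-labeled alphaIIb peptide (100 nM final) added for another 15 min. Polarization read at Ex 480/Em 540.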
# [4] = Counterscreen qHTS for small molecule stabilizers of the endoplasmic reticulum resident proteome: GLuc-NoTag assay (AID 1508627);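 further: 0% = thapsigargin alone and -100% = DMSO vehicle control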
# Outline: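 Secreted GLuc lacking the SERCaMP modification is measured in SH-SY5Y cells exposed to compound for 19 h and then to thapsigargin (100 nM, 4 h) to deplete ER calcium; hits retested at 11 concentrations, up to 76.6 uM.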
# [5] = Confirmatory qHTS for small molecule stabilizers of the endoplasmic reticulum resident proteome: Secreted ER Calcium Modulated Protein (SERCaMP) assay (AID 1508628); further: on the % scale 0 is the no-effect control and ±100 the full control effect; nearly all actives have a fitted effect of over 40% in size
# Outline: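 Reporter secretion upon ER calcium depletion (100 nM thapsigargin, 4 h, 37C) is measured as medium luminescence with coelenterazine, after 16 h compound pretreatment of SH-SY5Y-GLuc-SERCaMP cells; primary at three concentrations up to 38.3 uM, follow-up at 11 (up to 76.6 uM).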
# [6] = Cell Viability qHTS for small molecule stabilizers of the endoplasmic reticulum resident proteome (AID 1508629); details: cell viability counter-screen, 100 nM thapsigargin for final 4 h;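 further: human SH-SY5Y neuroblastoma cells carrying the GLuc-SERCaMP reporter; compound exposure about 46 h in total before the viability read; on the % scale 0 is the no-effect control and ±100 the full control effect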
# [7] = qHTS profiling for inhibitors of Plasmodium falciparum (3D7) proliferation (AID 743322);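 further: infected erythrocytes exposed to compound for 72 h before lysis; 100% = DMSO vehicle wells and 0% = 0.29 µM artemisinin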; details: P. falciparum 3D7 proliferation; at 28.7 µM (top of the series)
# Outline: (§1)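 Parasite DNA was quantified by SYBR Green I fluorescence (ex 485, em 535 nm) after overnight lysis in saponin/Triton buffer at room temperature. Cultures at 0.3% parasitemia and 2.5% hematocrit were first exposed to compound for 72 h at 37 C; signals were normalised to artemisinin (0.29 uM) and vehicle wells.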
# [8] = qHTS profiling for inhibitors of Plasmodium falciparum (DD2) proliferation (AID 743323; call rule not given here); details: lower = more inhibition; at 28.7 µM (top of the series)
# Outline: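 1536-well qHTS; infected RBCs 0.3% parasitemia/2.5% Hct final; cpd 72 h 37 C 5% CO2; lysis buffer + SYBR Green I, o/n RT dark; FI 485/535; norm. to 0.29 uM artemisinin and DMSO, plate-stack corrected.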
# [9] = qHTS profiling for inhibitors of Plasmodium falciparum (HB3) proliferation (AID 743324); details: Plasmodium falciparum HB3 blood-stage proliferation; at 28.7 µM (top of the series);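 further: 100% = DMSO vehicle wells and 0% = artemisinin-treated control wells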
# Outline: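 SYBR Green fluorescence (485 ex/535 em) of lysed cultures, incubated overnight at room temperature in the dark, quantifies parasite DNA. Infected erythrocytes at 0.3% parasitemia and 2.5% hematocrit were exposed 72 h; values normalized to DMSO and 0.29 uM artemisinin controls.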
# [10] = qHTS profiling of the MIPE4 collection as inhibitors of Plasmodium falciparum (3D7) proliferation (AID 743344; call rule not given here;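 further: scaled between DMSO vehicle wells and 0.29 µM artemisinin as full inhibition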); details: P. falciparum 3D7 in erythrocytes, SYBR Green DNA fluorescence, 72 h; at 28.5 µM (top of the series)
# Outline: as §1
# [11] = qHTS profiling of the MIPE4 collection as inhibitors of Plasmodium falciparum (DD2) proliferation (AID 743345; call rule not given here); details: P. falciparum Dd2 in erythrocytes, SYBR Green DNA, 72 h; at 28.5 µM (top of the series)
# Outline: as §1
# [12] = qHTS profiling of the MIPE4 collection as inhibitors of Plasmodium falciparum (DD2) proliferation (Rep 2) (AID 743346; call rule not given here); details: P. falciparum Dd2 in erythrocytes, SYBR Green DNA, 72 h; at 28.5 µM (top of the series)
# Outline: as §1
# [13] = qHTS profiling of the MIPE4 collection as inhibitors of Plasmodium falciparum (HB3) proliferation (AID 743347; call rule not given here;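 further: plate controls were DMSO vehicle wells for no effect and artemisinin wells for full effect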); details: P. falciparum HB3 in erythrocytes, SYBR Green DNA, 72 h; at 28.5 µM (top of the series)
# Outline: as §1
# Chain of Calcium and integrin-binding protein 1 (Homo sapiens) (Q99828 whole entry, looked up): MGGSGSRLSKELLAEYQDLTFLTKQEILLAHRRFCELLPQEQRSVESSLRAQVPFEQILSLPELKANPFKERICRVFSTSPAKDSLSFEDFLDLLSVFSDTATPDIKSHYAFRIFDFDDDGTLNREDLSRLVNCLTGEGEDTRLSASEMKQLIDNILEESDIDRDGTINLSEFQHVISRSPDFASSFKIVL
# Chain of Ubiquitin carboxyl-terminal hydrolase 2 (Homo sapiens) (O75604 whole entry, looked up): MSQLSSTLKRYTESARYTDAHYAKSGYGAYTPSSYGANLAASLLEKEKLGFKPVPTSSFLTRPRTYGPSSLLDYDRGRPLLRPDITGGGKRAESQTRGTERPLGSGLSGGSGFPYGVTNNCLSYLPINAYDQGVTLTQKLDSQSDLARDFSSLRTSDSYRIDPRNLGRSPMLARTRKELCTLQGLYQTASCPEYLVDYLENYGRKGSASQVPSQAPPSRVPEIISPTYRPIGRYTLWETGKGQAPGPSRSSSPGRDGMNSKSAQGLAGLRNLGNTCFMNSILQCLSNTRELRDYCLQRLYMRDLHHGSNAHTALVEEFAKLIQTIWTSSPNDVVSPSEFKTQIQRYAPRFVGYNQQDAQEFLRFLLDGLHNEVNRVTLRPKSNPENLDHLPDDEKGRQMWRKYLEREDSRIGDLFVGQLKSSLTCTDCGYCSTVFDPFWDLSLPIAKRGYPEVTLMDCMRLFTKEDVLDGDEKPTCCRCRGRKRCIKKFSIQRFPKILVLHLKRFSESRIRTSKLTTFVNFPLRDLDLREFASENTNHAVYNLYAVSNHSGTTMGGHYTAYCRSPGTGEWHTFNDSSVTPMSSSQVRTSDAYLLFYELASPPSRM
smiles,measurement,setting,value
Cc1ccc(-c2cc(C(=O)NCc3ccccc3)c3ccccc3n2)cc1C,Potency,[1],inactive
same,Potency,[2],13.7 µM (active)
same,Potency,[3],inactive
Cc1ccc(-c2cc(C(=O)Nc3ccc(S(N)(=O)=O)cc3)c3ccccc3n2)cc1C,Potency,[1],inactive
same,Potency,[2],7.69 µM (active)
same,Potency,[3],inactive
Cc1ccc(S(=O)(=O)Nc2cccnc2C(=O)Nc2nc(-c3ccccc3)cs2)cc1,Potency,[1],14.8 µM (active)
same,Potency,[2],1.37 µM (active)
same,Potency,[3],inactive
COc1ccc(OC)c(C(=O)Nc2nc(-c3ccccc3)cs2)c1,Potency,[2],7.69 µM (active)
same,Potency,[3],inactive
Cc1ccc(S(=O)(=O)N(C)c2ccccc2C(=O)Nc2nc(-c3ccccc3)cs2)cc1,Potency,[1],inactive
same,Potency,[2],6.11 µM (active)
same,Potency,[3],inactive
Cc1ccc(S(=O)(=O)Nc2cccc(C(=O)Nc3nc(-c4ccccc4)cs3)c2Cl)cc1,Potency,[1],11.8 µM (active)
same,Potency,[2],3.43 µM (active)
same,Potency,[3],inactive
Cc1ccc(S(=O)(=O)Nc2cc(Cl)cc(C(=O)Nc3nc(-c4ccccc4)cs3)c2)cc1,Potency,[2],3.06 µM (active)
same,Potency,[3],inactive
Cc1ccc(-c2cc(C(=O)Nc3ccccc3Cl)c3ccccc3n2)cc1C,Potency,[1],inactive
same,Potency,[2],13.7 µM (active)
same,Potency,[3],inactive
Cc1ccc(NS(=O)(=O)c2ccc(C(=O)Nc3nc(-c4ccccc4)cs3)cc2)cc1,Potency,[2],3.43 µM (active)
same,Potency,[3],inactive
Cc1ccc(NS(=O)(=O)c2ccccc2C(=O)Nc2nc(-c3ccccc3)cs2)cc1,Potency,[2],3.43 µM (active)
same,Potency,[3],inactive
O=C(Nc1nc(-c2ccccc2)cs1)c1ccccc1,Potency,[1],inactive
same,Potency,[2],24.3 µM (active)
same,Potency,[3],inactive
Cc1ccc(S(=O)(=O)Nc2cc(C(=O)Nc3nc(-c4ccccc4)cs3)ccc2Cl)cc1,Potency,[1],inactive
same,Potency,[2],2.17 µM (active)
same,Potency,[3],inactive
Cc1ccc(-c2cc(C(=O)N(C)c3ccccc3)c3ccccc3n2)cc1C,Potency,[1],inactive
same,Potency,[2],21.7 µM (active)
same,Potency,[3],inactive
Cc1ccc(S(=O)(=O)Nc2ccccc2C(=O)Nc2ccc(-c3ccccc3)nn2)cc1,Potency,[1],inactive
same,Potency,[2],3.85 µM (active)
same,Potency,[3],inactive
Cc1ccc(S(=O)(=O)Nc2cncc(C(=O)Nc3nc(-c4ccccc4)cs3)c2)cc1,Potency,[2],6.85 µM (active)
same,Potency,[3],inactive
Cc1ccc(S(=O)(=O)Nc2ccc(F)cc2C(=O)Nc2nc(-c3ccccc3)cs2)cc1,Potency,[1],14.8 µM (active)
same,Potency,[2],1.93 µM (active)
same,Potency,[3],inactive
O=C(Nc1nc(-c2ccccc2)cs1)c1ccccc1[N+](=O)[O-],Potency,[2],12.2 µM (active)
same,Potency,[3],inactive
Cc1ccc(S(=O)(=O)Nc2ccccc2C(=O)Nc2ccc(-c3ccccc3)cn2)cc1,Potency,[2],2.17 µM (active)
same,Potency,[3],inactive
Cc1ccc(-c2cc(C(=O)Nc3nc4ccccc4s3)c3ccccc3n2)cc1C,Potency,[1],inactive
same,Potency,[2],21.7 µM (active)
same,Potency,[3],inactive
Cc1ccc(-c2cc(C(=O)Nc3ccccc3C)c3ccccc3n2)cc1C,Potency,[2],21.7 µM (active)
same,Potency,[3],inactive
Cc1ccc(-c2cc(C(=O)Nc3ccc(-n4cncn4)cc3)c3ccccc3n2)cc1C,Potency,[2],7.69 µM (active)
same,Potency,[3],inactive
Cc1ccc(S(=O)(=O)Nc2cccc(C(=O)Nc3nc(-c4ccc(Cl)cc4)cs3)c2)cc1,Potency,[2],2.43 µM (active)
same,Potency,[3],inactive
Cc1ccc(-c2cc(C(=O)Nc3ccc(S(=O)(=O)NCc4nccs4)cc3)c3ccccc3n2)cc1C,Potency,[2],3.43 µM (active)
same,Potency,[3],inactive
OC[C@H]1NC[C@H](O)[C@@H](O)[C@@H]1O,Potency,[4],inactive
same,Potency,[5],inactive
same,max response,[6],6.89% (inactive)
N[C@@H](Cc1ccc(O[S+](=O)([O-])c2cccc3cnccc23)cc1)C(=O)N1CCN(c2ccccc2)CC1,remaining parasite growth % (stronger effect = lower value),[7],-0.448%
same,"activity, percent of control",[8],3.27%
same,"remaining proliferation (% of control), lower = more inhibition",[9],1.2%
same,Potency,[3],inactive
Cc1ccc(-c2cc(C(=O)Nc3ccc(-n4cccn4)cc3)c3ccccc3n2)cc1C,Potency,[2],8.63 µM (active)
same,Potency,[3],inactive
O=C([C@H](Cc1ccc(O[S+](=O)([O-])c2cccc3cnccc23)cc1)N[S+](=O)([O-])c1cccc2cnccc12)N1CCN(Cc2ccccc2)CC1,"parasite growth, % of DMSO control",[10],4.76%
same,"parasite growth remaining, % of DMSO control (lower = more inhibition)",[11],6.64%
same,"parasite growth, % of control (lower = inhibition)",[12],19.3%
same,"growth, % of control",[13],5.19%
same,Potency,[3],inactive
CNC1CCC(N(Cc2ccc(OC)c(-c3ccc(C#N)cc3)c2)C(=O)c2sc3ccccc3c2Cl)CC1 (stereo unspecified),remaining parasite growth % (stronger effect = lower value),[7],-1.61%
same,"activity, percent of control",[8],-0.637%
same,"remaining proliferation (% of control), lower = more inhibition",[9],-1.57%
same,Potency,[3],inactive
Cc1ccc(S(=O)(=O)Nc2ccccc2C(=O)Nc2cccc(-c3ccccc3)c2)cc1,Potency,[2],2.17 µM (active)
same,Potency,[3],inactive
O=C([C@H](Cc1ccc(O[S+](=O)([O-])c2cccc3cccnc23)cc1)N[S+](=O)([O-])c1cccnc1)N1CCN(c2ccccc2)CC1,remaining parasite growth % (stronger effect = lower value),[7],-0.283%
same,"activity, percent of control",[8],0.179%
same,"remaining proliferation (% of control), lower = more inhibition",[9],-0.167%
same,Potency,[3],inactive
CC(C)(C)OC(=O)N[C@@H](Cc1ccc(O[S+](=O)([O-])c2cccc3cnccc23)cc1)C(=O)N1CCN(c2ccccc2)CC1,remaining parasite growth % (stronger effect = lower value),[7],-1.52%
same,"activity, percent of control",[8],-0.0871%
same,"remaining proliferation (% of control), lower = more inhibition",[9],-0.489%
same,Potency,[3],inactive
